# Test results: PubChem BioAssay
# Calls of active or inactive are those of the source.
# Tests used:
# [1] = tested on: Plasmodium falciparum Sir2 (PF13_0152, Sir2A); experiment: Plasmodium falciparum Sir2A binding compounds – biochemical, small-molecule microarray, 635 nm fluorescence, primary screen (AID 1098); settings: fluorescence 635 nm, higher = more signal;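 note: score merges spot fluorescence intensity with its signal-to-noise ratio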
# [2] = probe aDKK1 binding to arrayed compounds – biochemical, biotinylated probe, 635/667 nm fluorescence, primary screen (AID 1099); settings: small-molecule microarray, higher = more signal;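 note: score merges 667nm spot fluorescence with signal to noise across triplicate slides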
# [3] = probe aCHRDL2 binding to arrayed compounds – biochemical, biotinylated probe, 635/667 nm fluorescence, primary screen (AID 1100); settings: small-molecule microarray, higher = more signal
# [4] = change in splice reporter luminescence, either direction, cell-based, HEK293, spliceosome inhibition project, primary screen (AID 1101); settings: HEK293 splicing luciferase reporter, 24 h, higher = more signal, called active from +8 up or from −8 down;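 note: HEK293 cells carrying a splicing-competent luciferase reporter gene; test concentration not given here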
# [5] = biological target: Fibroblast growth factor 10 (Homo sapiens) (UniProt O15520); experiment: compounds binding fibroblast growth factor 10 – biochemical, small-molecule microarray, 635 nm fluorescence, primary screen (AID 1102); settings: FGF10 binding, fluorescence 635 nm, higher = more signal
# [6] = tested on: glycogen synthase kinase-3 (GSK3A per assay name; protocol says GSK3B); experiment: compounds binding glycogen synthase kinase-3 – biochemical, small-molecule microarray, 635 nm fluorescence, GSK3A, primary screen (AID 1103); settings: fluorescence 635 nm, higher = more signal; note: the record names both GSK3A and GSK3B
# [7] = biological target: Epidermal growth factor receptor (Homo sapiens) (UniProt P00533); experiment: compounds binding epidermal growth factor receptor – biochemical, small-molecule microarray, 635 nm fluorescence, primary screen (AID 1104); settings: EGFR binding, higher = more signal;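 note: score merges 667 nm emission intensity with spot signal to noise over triplicate slides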
# [8] = biological target: Follistatin-related protein 3 (Homo sapiens) (UniProt O95633); experiment: compounds binding follistatin-related protein 3 – biochemical, small-molecule microarray, 635 nm fluorescence, primary screen (AID 1105); settings: FSTL3 binding, higher = more signal;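 note: score merges emission near 667 nm and signal to noise per printed spot across three slides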
# [9] = biological target: Dickkopf-related protein 1 (Homo sapiens) (UniProt O94907); experiment: small molecules binding DKK1 protein – biochemical, small-molecule microarray, 635 nm fluorescence scan, primary screen (AID 1106); settings: higher = more signal;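 note: score merges emission near 667 nm with signal to noise over three replicate slides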
# [10] = tested on: Inhibin beta A chain (activin A); experiment: small molecules binding activin A – biochemical, small-molecule microarray, 635 nm fluorescence scan, primary screen (AID 1107); settings: INHBA, higher = more signal;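 note: mouse activin A protein probed at 4.33 µg/mL on printed slides; score merges bound-protein fluorescence near 667 nm with spot signal-to-noise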
# [11] = tested on: Human papillomavirus type 1a protein E7 (residues 44-93); experiment: small molecules binding HPV E7 44-93 – biochemical, small-molecule microarray, residues 44-93, 635 nm fluorescence, primary screen (AID 1108); settings: fluorescence 635 nm, higher = more signal;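 note: E7 fragment applied at 1 µg/mL in TBST for 1 h at 4 C; score combines spot fluorescence with its signal to noise ratio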
# [12] = hepatitis C replication reporter changes, two-sided – Huh7 cells, luciferase reporter, HCV replication inhibitor project, primary screen (AID 1109); settings: Huh7 HCV replicon luciferase reporter, 48 h; higher = more signal;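 note: huh7 hepatoma cells harbouring a luciferase neomycin HCV replicon reporter; luciferase luminescence as measure of HCV replicon replication; test concentration not given here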
# [13] = biological target: Left-right determination factor 2 (Homo sapiens) (UniProt O00292); experiment: small molecules binding LEFTY2 protein – biochemical, small-molecule microarray, 635 nm fluorescence scan, primary screen (AID 1110); settings: higher = more signal
# [14] = biological target: Calmodulin-1 (Homo sapiens) (UniProt P0DP23); experiment: small molecules binding calmodulin-1 with EGTA – biochemical, small-molecule microarray, Cy5-labelled CALM1, profiling panel (AID 1111); settings: Cy5-CALM1 binding fluorescence, higher = more signal;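 note: labelled calmodulin applied in Tris saline Tween buffer holding calcium plus EGTA and DTT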
# [15] = biological target: Calmodulin-1 (Homo sapiens) (UniProt P0DP23); experiment: small molecules binding Ca-loaded calmodulin-1 – biochemical, small-molecule microarray, Cy5-labelled CALM1, plus calcium, artefact control for SMM control-protein annotation, profiling panel (AID 1112); settings: Cy5-CALM1 binding fluorescence, higher = more signal;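 note: score merges spot fluorescence with signal to noise from triplicate slides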
# [16] = probe aWnt5a binding to arrayed compounds – biochemical, biotinylated probe, 635/667 nm fluorescence, primary screen (AID 1113); settings: small-molecule microarray, higher = more signal;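 note: score merges 667 nm fluorescence intensity with signal-to-noise per printed feature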
# [17] = probe aShh binding to arrayed compounds – biochemical, biotinylated probe, 635/667 nm fluorescence, primary screen (AID 1114); settings: small-molecule microarray, higher = more signal;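 note: probe is biotin-labelled aShh protein from a stem cell growth factor screen; measures binding of labelled protein to compounds printed on the slide; score merges feature fluorescence at 667 nm with signal-to-noise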
# [18] = probe aNog binding to arrayed compounds – biochemical, biotinylated probe, 635/667 nm fluorescence, primary screen (AID 1115); settings: small-molecule microarray, higher = more signal;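 note: probe is biotinylated aNog protein used at 0.15 µg/mL for 1 h at 4 C; z-score combines 667 nm fluorescence of each spot with its signal to noise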
# [19] = biological target: Torsin-1A-interacting protein 1 (Homo sapiens) (UniProt Q5JTV8); experiment: compound microarray binding of lysate hLAP1 – cell lysate, small-molecule microarray, COS7 lysate, 635/667 nm fluorescence, primary screen (AID 1116); settings: 635 nm fluorescence, higher = more signal
# [20] = biological target: Alpha-bungarotoxin (Bungarus multicinctus) (UniProt P60615); experiment: compounds binding labelled alpha-BTX control protein – biochemical, small-molecule microarray, Alexa647 label, 635/667 nm fluorescence, artefact control for SMM control protein annotation, profiling panel (AID 1117); settings: alpha-BTX-A647 binding fluorescence, higher = more signal
# Alpha-bungarotoxin (Bungarus multicinctus), sequence (P60615 whole entry, looked up): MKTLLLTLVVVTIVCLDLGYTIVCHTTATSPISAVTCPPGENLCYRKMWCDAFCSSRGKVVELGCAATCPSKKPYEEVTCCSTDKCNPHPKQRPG
# Left-right determination factor 2 (Homo sapiens), sequence (O00292 whole entry, looked up): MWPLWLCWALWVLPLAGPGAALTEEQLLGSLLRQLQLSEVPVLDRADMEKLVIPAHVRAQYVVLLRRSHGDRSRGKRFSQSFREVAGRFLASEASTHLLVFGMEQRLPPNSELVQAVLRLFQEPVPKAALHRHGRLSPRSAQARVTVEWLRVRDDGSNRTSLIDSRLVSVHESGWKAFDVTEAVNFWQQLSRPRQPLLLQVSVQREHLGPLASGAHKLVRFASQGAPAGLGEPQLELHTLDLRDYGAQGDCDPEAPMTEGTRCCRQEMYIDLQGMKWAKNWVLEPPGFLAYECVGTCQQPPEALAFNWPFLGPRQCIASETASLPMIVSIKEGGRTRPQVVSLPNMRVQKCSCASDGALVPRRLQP
# Fibroblast growth factor 10 (Homo sapiens), sequence (O15520 whole entry, looked up): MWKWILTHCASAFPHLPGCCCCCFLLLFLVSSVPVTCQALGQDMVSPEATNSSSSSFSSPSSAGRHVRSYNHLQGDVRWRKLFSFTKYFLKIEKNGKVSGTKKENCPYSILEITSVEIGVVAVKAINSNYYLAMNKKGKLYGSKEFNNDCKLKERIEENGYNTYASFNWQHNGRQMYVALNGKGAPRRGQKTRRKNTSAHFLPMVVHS
# Follistatin-related protein 3 (Homo sapiens), sequence (O95633 whole entry, looked up): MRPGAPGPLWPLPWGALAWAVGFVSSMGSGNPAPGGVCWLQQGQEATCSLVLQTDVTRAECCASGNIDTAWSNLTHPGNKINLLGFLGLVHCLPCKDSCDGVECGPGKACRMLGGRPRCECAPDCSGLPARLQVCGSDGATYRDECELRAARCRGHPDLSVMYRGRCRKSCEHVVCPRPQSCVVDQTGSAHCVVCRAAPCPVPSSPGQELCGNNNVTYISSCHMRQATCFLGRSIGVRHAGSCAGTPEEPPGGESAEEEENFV
# Torsin-1A-interacting protein 1 (Homo sapiens), sequence (Q5JTV8 whole entry, looked up): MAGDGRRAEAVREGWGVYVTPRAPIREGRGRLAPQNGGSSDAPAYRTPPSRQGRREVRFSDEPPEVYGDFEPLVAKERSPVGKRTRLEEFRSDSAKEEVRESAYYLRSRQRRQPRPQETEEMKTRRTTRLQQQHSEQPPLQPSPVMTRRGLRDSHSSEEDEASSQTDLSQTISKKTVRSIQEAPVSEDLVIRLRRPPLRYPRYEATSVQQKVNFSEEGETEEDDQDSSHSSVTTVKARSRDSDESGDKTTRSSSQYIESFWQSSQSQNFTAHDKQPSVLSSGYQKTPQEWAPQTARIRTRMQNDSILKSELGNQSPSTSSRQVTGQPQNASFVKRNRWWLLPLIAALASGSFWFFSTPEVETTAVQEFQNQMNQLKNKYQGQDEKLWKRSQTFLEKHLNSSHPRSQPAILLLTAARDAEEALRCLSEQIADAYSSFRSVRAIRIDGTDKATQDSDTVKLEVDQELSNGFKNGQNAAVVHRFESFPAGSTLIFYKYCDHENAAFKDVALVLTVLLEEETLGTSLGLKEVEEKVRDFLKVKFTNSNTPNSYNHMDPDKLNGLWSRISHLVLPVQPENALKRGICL
# Epidermal growth factor receptor (Homo sapiens), sequence (P00533 whole entry, looked up): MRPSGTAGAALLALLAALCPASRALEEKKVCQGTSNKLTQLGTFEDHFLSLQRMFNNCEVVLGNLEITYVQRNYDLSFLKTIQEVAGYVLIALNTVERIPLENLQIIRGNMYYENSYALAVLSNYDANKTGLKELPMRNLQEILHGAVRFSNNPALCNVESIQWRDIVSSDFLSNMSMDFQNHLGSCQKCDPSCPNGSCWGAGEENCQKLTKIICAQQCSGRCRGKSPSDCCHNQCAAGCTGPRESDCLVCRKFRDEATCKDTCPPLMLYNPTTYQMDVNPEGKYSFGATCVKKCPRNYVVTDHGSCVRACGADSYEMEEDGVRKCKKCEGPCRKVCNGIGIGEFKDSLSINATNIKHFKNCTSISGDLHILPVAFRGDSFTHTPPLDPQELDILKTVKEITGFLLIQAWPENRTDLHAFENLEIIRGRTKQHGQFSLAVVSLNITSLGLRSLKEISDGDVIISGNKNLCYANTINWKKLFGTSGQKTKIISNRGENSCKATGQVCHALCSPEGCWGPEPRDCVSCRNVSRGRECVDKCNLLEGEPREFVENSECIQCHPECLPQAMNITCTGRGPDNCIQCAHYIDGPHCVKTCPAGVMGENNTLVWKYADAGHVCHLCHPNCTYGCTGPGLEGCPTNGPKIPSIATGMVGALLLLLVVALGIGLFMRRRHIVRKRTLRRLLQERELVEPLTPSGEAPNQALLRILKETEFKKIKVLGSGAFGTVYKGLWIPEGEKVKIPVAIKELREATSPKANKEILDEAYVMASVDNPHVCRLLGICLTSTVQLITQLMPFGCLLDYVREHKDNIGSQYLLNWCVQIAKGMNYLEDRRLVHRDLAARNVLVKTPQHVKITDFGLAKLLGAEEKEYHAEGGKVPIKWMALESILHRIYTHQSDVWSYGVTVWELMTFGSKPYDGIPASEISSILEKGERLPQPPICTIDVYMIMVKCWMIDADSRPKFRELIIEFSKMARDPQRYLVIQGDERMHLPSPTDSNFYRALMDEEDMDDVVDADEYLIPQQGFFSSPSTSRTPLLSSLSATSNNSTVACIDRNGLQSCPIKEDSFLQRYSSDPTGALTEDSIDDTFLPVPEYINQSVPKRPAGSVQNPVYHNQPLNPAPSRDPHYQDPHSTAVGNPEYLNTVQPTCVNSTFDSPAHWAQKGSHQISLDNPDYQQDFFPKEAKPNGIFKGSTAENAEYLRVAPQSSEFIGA
# Dickkopf-related protein 1 (Homo sapiens), sequence (O94907 whole entry, looked up): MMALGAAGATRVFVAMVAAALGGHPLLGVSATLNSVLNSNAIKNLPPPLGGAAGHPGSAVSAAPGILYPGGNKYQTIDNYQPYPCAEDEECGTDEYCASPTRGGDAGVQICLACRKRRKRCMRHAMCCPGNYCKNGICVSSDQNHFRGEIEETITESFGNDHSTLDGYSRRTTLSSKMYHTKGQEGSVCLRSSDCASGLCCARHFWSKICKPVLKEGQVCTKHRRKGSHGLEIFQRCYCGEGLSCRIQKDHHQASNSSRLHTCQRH
SMILES,composite z-score [1],composite z-score [2],composite z-score [3],z-score [4],composite z-score [5],composite z-score [6],composite z-score [7],composite z-score [8],composite z-score [9],composite z-score [10],composite z-score [11],z-score [12],composite z-score [13],composite z-score [14],composite z-score [15],composite z-score [16],composite z-score [17],composite z-score [18],composite z-score [19],composite z-score [20]
C=CC[C@]1(C(=O)N(C)C)N=C(c2ccc(OCCCO)cc2)O[C@H]1c1ccccc1CN=[N+]=[N-],1.27,1.68,1.09,-0.0363 (inactive),0.698,1.32,0.0528,0.513,0.328,1.43,0.923,-2.44,0.447,2.17,1.17,0.0324,-0.174,1.24,1.92,1.58
CN1C=C(C(=O)OCCS(C)(=O)=O)C(C(=O)OCCS(C)(=O)=O)=CC(CCCO)=CC1c1cccs1 (stereo not given),-0.122,-0.18,-0.707,-0.601 (inactive),0.395,0.891,0.56,0.663,0.537,-0.558,0.358,-0.911,0.716,-0.524,-0.676,-0.0161,-0.0011,-0.036,0.151,-0.515
C=CCC(OC(C)=O)[C@@H]1[C@@H](N(Cc2ccc(-c3cccc(C(F)(F)F)c3)o2)C(=O)c2ccc(-c3ccccc3)cc2)c2cc(OCCCO)ccc2N1C(=O)Cc1ccc(OC)cc1 (stereo not given in full),-0.0081,0.109,0.796,-1.07 (inactive),-0.0385,-0.661,-0.574,-0.201,-0.361,1.44,-0.0271,-0.169,-0.236,-1.05,0.897,-0.104,-0.0931,-0.0086,-0.0085,0.497
Cc1ccc(N2C(=O)c3ccccc3[C@](C)(C(=O)NC3CC3)[C@@H]2c2ccc(CO)cc2)nc1,-0.168,0.931,0.541,0.466 (inactive),-0.0779,-0.0639,-0.0541,0.44,0.272,1.13,-1.22,0.344,0.129,-2.49,-0.231,-0.0792,-0.341,0.0265,1.26,0.413
NC(=O)NCC#Cc1ccc2c(c1)[C@]1(C(=O)N2)[C@H](c2ccc(OCCO)cc2)N2[C@H](c3ccccc3)[C@H](c3ccccc3)OC(=O)[C@H]2[C@@H]1C(=O)Nc1nc2ccccc2s1,0.0284,0.918,1.2,-1 (inactive),0.178,-0.282,-0.345,0.224,-0.463,1.35,-0.107,-0.495,-0.64,0.728,0.789,-0.184,0.046,0.339,0.173,1.03
